Data reported in PubChem BioAssay AID1159580 (chemical genetic matrix, 2015).
Among all 5,500 compounds or so, about 2,000 (36%) were called active. Another 18% or so got no clear call; they are omitted. Cut-off read from the data, not from the text of the source: active = normalized growth mostly below about 0.91 (no sharp cut-off); inconclusive = no clear call, values can overlap the other calls; inactive = mostly above about 0.92. The list shows a part of the results.

Assay: chemical genetic growth profiling, strain panel (AID 1159580);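 note: tested at 20 µM; growth read once vehicle control cultures reached saturation at 30 °C; 1 = growth at the plate median or of vehicle wells; lower values mean less growth of the strain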
Settings: S. cerevisiae deletion strains, growth OD
[1] = locus YAL040C, strain CLN3, stronger effect = lower value
[2] = locus YER002W, strain NOP16, stronger effect = lower value
[3] = locus YGR078C, strain PAC10, stronger effect = lower value
[4] = locus YJR075W, strain HOC1, stronger effect = lower value
[5] = locus YNL128W, strain TEP1, stronger effect = lower value
[6] = locus YNL197C, strain WHI3, stronger effect = lower value
[7] = locus YNL224C, strain SQS1, stronger effect = lower value
[8] = locus YNL322C, strain KRE1, stronger effect = lower value
[9] = locus YOR083W, strain WHI5 (second series), stronger effect = lower value
[10] = locus YHR030C, strain SLT2, stronger effect = lower value
[11] = locus YHR079C, strain IRE1, stronger effect = lower value
[12] = locus YJL095W, strain BCK1, stronger effect = lower value
[13] = locus YJR066W, strain TOR1, stronger effect = lower value
[14] = locus YLR113W, strain HOG1, stronger effect = lower value
[15] = locus YNL183C, strain NPR1, stronger effect = lower value
[16] = locus YOR231W, strain MKK1, stronger effect = lower value
[17] = locus YPL256C, strain CLN2, stronger effect = lower value
[18] = locus YDR150W, strain NUM1, stronger effect = lower value
[19] = locus YNL153C, strain GIM3, stronger effect = lower value
[20] = locus YPL241C, strain CIN2, stronger effect = lower value
[21] = locus YDL101C, strain DUN1, stronger effect = lower value

Measured: normalized growth

NC(Cc1cc(O)c(O)cc1O)C(=O)O (stereo unspecified)
inactive: [1] 1 | locus YCL061C, strain MRC1 (second series), stronger effect = lower value 0.967 | locus YDR363W, strain ESC2, stronger effect = lower value 0.977 | [2] 1.01 | [3] 0.979 | [4] 0.956 | [5] 0.976 | [6] 0.98 | [7] 1.03 | [8] 0.942 | [9] 1.01

NCCc1cc(O)c(O)cc1O
active: locus YAL021C, strain ccr4, stronger effect = lower value 0.856 | locus YBR231C, strain swc5, stronger effect = lower value 0.884 | locus YDR069C, strain doa4, stronger effect = lower value 0.833 | locus YEL003W, strain gim4, stronger effect = lower value 0.908 | locus YER015W, strain faa2, stronger effect = lower value 0.887 | locus YER155C, strain BEM2 (second series), stronger effect = lower value 0.847 | locus YGL173C, strain kem1, stronger effect = lower value 0.838 | locus YHR027C, strain rpn1, stronger effect = lower value 0.9 | locus YJL164C, strain tpk1, stronger effect = lower value 0.914 | locus YJL166W, strain qcr8, stronger effect = lower value 0.877 | locus YLR342W, strain FKS1, stronger effect = lower value 0.861 | locus YMR058W, strain fet3, stronger effect = lower value 0.697 | locus YNL209W, strain ssb2, stronger effect = lower value 0.899 | locus YNL248C, strain rpa49, stronger effect = lower value 0.807 | locus YOR106W, strain vam3, stronger effect = lower value 0.805 | locus YPL051W, strain arl3, stronger effect = lower value 0.854 | locus YPL106C, strain sse1, stronger effect = lower value 0.847
inactive: locus YAL026C, strain drs2, stronger effect = lower value 0.924 | locus YAL030W, strain snc1, stronger effect = lower value 0.938 | locus YBL061C, strain skt5, stronger effect = lower value 0.948 | locus YBR009C, strain hhf1, stronger effect = lower value 0.963 | locus YBR023C, strain chs3, stronger effect = lower value 0.94 | locus YBR171W, strain sec66, stronger effect = lower value 0.983 | locus YBR279W, strain paf1, stronger effect = lower value 0.948 | locus YCL011C, strain gbp2, stronger effect = lower value 0.96 | locus YCL016C, strain dcc1, stronger effect = lower value 0.962 | locus YCL061C, strain MRC1, stronger effect = lower value 0.934 | locus YCL069W, strain vba3, stronger effect = lower value 0.966 | locus YCR088W, strain abp1, stronger effect = lower value 0.999 | locus YDL005C, strain med2, stronger effect = lower value 1.01 | locus YDL040C, strain nat1, stronger effect = lower value 0.995 | locus YDR001C, strain nth1, stronger effect = lower value 1 | locus YDR137W, strain rgp1, stronger effect = lower value 0.993 | locus YDR159W, strain sac3, stronger effect = lower value 1.02 | locus YDR195W, strain ref2 0.97 | locus YDR297W, strain sur2, stronger effect = lower value 0.941 | locus YDR334W, strain swr1, stronger effect = lower value 0.951 | locus YDR335W, strain msn5, stronger effect = lower value 0.924 | locus YDR392W, strain spt3, stronger effect = lower value 0.882 | locus YEL037C, strain rad23, stronger effect = lower value 0.964 | locus YEL061C, strain CIN8 (second series), stronger effect = lower value 0.987 | locus YER016W, strain bim1, stronger effect = lower value 0.967 | locus YER111C, strain swi4, stronger effect = lower value 0.966 | locus YFR010W, strain ubp6, stronger effect = lower value 0.921 | locus YGL167C, strain pmr1, stronger effect = lower value 0.976 | locus YGL227W, strain vid30, stronger effect = lower value 1.01 | locus YGL240W, strain doc1, stronger effect = lower value 0.917 | locus YGL253W, strain hxk2, stronger effect = lower value 0.963 | locus YHR013C, strain ard1, stronger effect = lower value 0.954 | [10] 0.975 | [11] 0.938 | locus YHR142W, strain chs7, stronger effect = lower value 0.949 | locus YJL092W, strain hpr5, stronger effect = lower value 0.953 | locus YJL095W, strain BCK1 (second series), stronger effect = lower value 0.964 | [12] 0.989 | locus YJL115W, strain asf1, stronger effect = lower value 0.984 | locus YJL129C, strain trk1, stronger effect = lower value 1.09 | locus YJL154C, strain vps35, stronger effect = lower value 1.01 | [13] 0.919 | locus YKL160W, strain elf1, stronger effect = lower value 0.945 | locus YKR026C, strain gcn3, stronger effect = lower value 0.997 | locus YKR091W, strain srl3, stronger effect = lower value 1 | locus YLL001W, strain dnm1, stronger effect = lower value 0.921 | locus YLL026W, stronger effect = lower value 0.933 | locus YLL041C, strain sdh2, stronger effect = lower value 1.01 | locus YLR027C, strain aat2, stronger effect = lower value 0.931 | [14] 1 | locus YLR221C, strain rsa3, stronger effect = lower value 0.939 | locus YLR258W, strain gsy2, stronger effect = lower value 0.964 | locus YLR262C, strain YPT6 (second series), stronger effect = lower value 0.901 | locus YLR320W, strain mms22, stronger effect = lower value 0.884 | locus YLR357W, strain rsc2, stronger effect = lower value 0.901 | locus YLR370C, strain arc18, stronger effect = lower value 0.931 | locus YLR384C, strain iki3, stronger effect = lower value 0.981 | locus YML120C, strain ndi1, stronger effect = lower value 0.95 | locus YMR125W, strain sto1, stronger effect = lower value 1.01 | locus YMR129W, stronger effect = lower value 0.991 | locus YMR205C, strain PFK2, stronger effect = lower value 0.943 | locus YMR231W, strain pep5, stronger effect = lower value 0.98 | locus YNL071W, strain lat1, stronger effect = lower value 0.952 | [15] 0.956 | locus YNL322C, strain KRE1 (second series), stronger effect = lower value 0.995 | locus YNR049C, strain mso1, stronger effect = lower value 0.987 | locus YOR001W, strain rrp6, stronger effect = lower value 0.934 | locus YOR070C, strain gyp1, stronger effect = lower value 0.965 | locus YOR080W, strain dia2, stronger effect = lower value 0.937 | locus YOR083W, strain WHI5, stronger effect = lower value 0.896 | [16] 0.994 | locus YOR265W, strain rbl2, stronger effect = lower value 0.966 | locus YOR270C, strain vph1, stronger effect = lower value 0.951 | locus YOR290C, strain snf2, stronger effect = lower value 0.948 | locus YPL078C, strain atp4, stronger effect = lower value 0.931 | locus YPL240C, strain hsp82, stronger effect = lower value 0.985 | [17] 0.971

NCC(O)c1cc(O)c(O)cc1F (stereo unspecified)
inactive: [1] 1 | [18] 1.02 | [2] 1.01 | [4] 1.03 | [5] 1.03 | [19] 1.01 | locus YNL175C, strain NOP13, stronger effect = lower value 0.978 | [6] 0.994 | [7] 1.01 | [9] 1.04 | [20] 1.01

O=C(c1cccc([N+](=O)[O-])c1)c1cc2cc(Br)cc(Br)c2o1
inactive: locus YAL013W, strain DEP1, stronger effect = lower value 0.993 | locus YBR229C, strain ROT2, stronger effect = lower value 0.997 | [21] 1.01 | locus YDL134C, strain PPH21, stronger effect = lower value 0.994 | [18] 0.952 | locus YEL061C, strain CIN8, stronger effect = lower value 0.983 | [3] 0.989 | locus YGR229C, strain SMI1, stronger effect = lower value 1 | [10] 0.837 | locus YHR087W, strain rtc3, stronger effect = lower value 0.981 | locus YJR043C, strain POL32, stronger effect = lower value 0.997 | [4] 0.975 | locus YKL190W, strain CNB1, stronger effect = lower value 0.996 | locus YLR039C, strain RIC1, stronger effect = lower value 0.954 | locus YLR058C, strain SHM2 (second series), stronger effect = lower value 0.994 | locus YLR085C, strain ARP6, stronger effect = lower value 0.847 | locus YLR262C, strain YPT6, stronger effect = lower value 0.974 | locus YML094W, strain GIM5, stronger effect = lower value 0.988 | locus YMR219W, strain ESC1, stronger effect = lower value 0.994 | locus YMR263W, strain SAP30, stronger effect = lower value 0.96 | locus YMR307W, strain GAS1, stronger effect = lower value 0.864 | [19] 0.988 | locus YNL298W, strain CLA4 (second series), stronger effect = lower value 0.948 | [8] 0.991 | locus YNR030W, strain Alg12, stronger effect = lower value 0.953 | locus YOL006C, strain TOP1, stronger effect = lower value 0.935 | locus YPL055C, strain LGE1, stronger effect = lower value 0.974 | [20] 0.942 | locus YPR135W, strain CTF4, stronger effect = lower value 0.964

CN1c2ccccc2C(C)(C)C12C=Cc1cc(O)ccc1O2 (stereo unspecified)
inactive: locus YAR019C, strain CDC15, stronger effect = lower value 0.981 | locus YBL105C, strain PKC1, stronger effect = lower value 0.981 | locus YBR135W, strain CKS1, stronger effect = lower value 0.977 | locus YBR136W, strain MEC1, stronger effect = lower value 0.981 | locus YBR160W, strain CDC28, stronger effect = lower value 0.984 | locus YDL017W, strain CDC7, stronger effect = lower value 0.974 | locus YDL028C, strain MPS1, stronger effect = lower value 0.979 | [21] 0.975 | locus YDL108W, strain KIN28, stronger effect = lower value 0.974 | locus YDL132W, strain cdc53, stronger effect = lower value 0.977 | locus YDL214C, strain PRR2, stronger effect = lower value 0.986 | locus YDR052C, strain DBF4, stronger effect = lower value 0.982 | locus YDR054C, strain cdc34, stronger effect = lower value 0.97 | locus YDR226W, strain ADK1, stronger effect = lower value 0.972 | locus YDR477W, strain SNF1, stronger effect = lower value 0.971 | locus YER123W, strain YCK3, stronger effect = lower value 0.987 | locus YER133W, strain GLC7, stronger effect = lower value 0.974 | locus YFL009W, strain cdc4, stronger effect = lower value 0.968 | locus YFL029C, strain CAK1, stronger effect = lower value 0.978 | locus YFR003C, strain YPI1, stronger effect = lower value 0.976 | locus YFR019W, strain FAB1, stronger effect = lower value 0.993 | locus YFR028C, strain CDC14, stronger effect = lower value 0.976 | locus YGR040W, strain KSS1, stronger effect = lower value 0.972 | locus YGR052W, strain FMP48, stronger effect = lower value 1.01 | locus YGR092W, strain DBF2, stronger effect = lower value 0.996 | [10] 0.897 | [11] 1.01 | locus YHR082C, strain KSP1, stronger effect = lower value 1.06 | locus YHR205W, strain SCH9, stronger effect = lower value 0.985 | locus YIL147C, strain SLN1, stronger effect = lower value 0.978 | [12] 1.01 | locus YJL128C, strain PBS2, stronger effect = lower value 0.942 | locus YJL157C, strain FAR1, stronger effect = lower value 0.978 | locus YJR016C, strain ILV3, stronger effect = lower value 0.968 | locus YJR066W, strain TOR1 (second series), stronger effect = lower value 0.965 | [13] 1.08 | locus YKL048C, strain ELM1, stronger effect = lower value 0.975 | locus YKL067W, strain YNK1, stronger effect = lower value 0.975 | locus YKL101W, strain HSL1, stronger effect = lower value 0.962 | locus YKL193C, strain SDS22, stronger effect = lower value 0.973 | locus YKL203C, strain TOR2, stronger effect = lower value 1.05 | [14] 0.891 | locus YLR133W, strain CKI1, stronger effect = lower value 0.984 | locus YLR403W, strain SFP1, stronger effect = lower value 1.01 | locus YML070W, strain DAK1, stronger effect = lower value 0.978 | locus YMR001C, strain CDC5, stronger effect = lower value 0.971 | locus YMR205C, strain PFK2 (second series), stronger effect = lower value 0.991 | locus YMR277W, strain FCP1, stronger effect = lower value 0.973 | locus YNL006W, strain LST8, stronger effect = lower value 0.978 | locus YNL020C, strain ARK1, stronger effect = lower value 0.982 | locus YNL161W, strain CBK1, stronger effect = lower value 0.973 | [15] 1.08 | locus YNL207W, strain RIO2, stronger effect = lower value 0.974 | locus YNL222W, strain SSU72, stronger effect = lower value 0.986 | locus YNL307C, strain MCK1 (second series), stronger effect = lower value 0.978 | locus YOL078W, strain AVO1, stronger effect = lower value 0.975 | locus YOL136C, strain PFK27, stronger effect = lower value 0.991 | locus YOR061W, strain CKA2, stronger effect = lower value 0.993 | locus YOR119C, strain RIO1, stronger effect = lower value 1.05 | [16] 1.02 | locus YOR329C, strain SCD5, stronger effect = lower value 0.985 | locus YPL031C, strain PHO85, stronger effect = lower value 0.962 | locus YPL153C, strain RAD53, stronger effect = lower value 0.958 | locus YPL204W, strain HRR25, stronger effect = lower value 0.943 | locus YPL209C, strain IPL1, stronger effect = lower value 0.974 | [17] 0.899 | locus YPR025C, strain CCL1, stronger effect = lower value 0.993 | locus YPR106W, strain ISR1, stronger effect = lower value 0.984 | locus YPR111W, strain DBF20, stronger effect = lower value 0.977 | strain NNK1, stronger effect = lower value 0.989 | strain TSCII, stronger effect = lower value 0.978
